Experiment in all cases: log2 ratio of Biotin-Ahx-Ub-VS probe labelling (fragment/DMSO); higher = less target engagement (more negative = stronger competition), active = hit call of the paper (q ≤ 0.05, log2 ratio ≤ -1)
Common to all, as to conditions: compound concentration: 200 uM; treatment time: 3 h

One experiment concerns the target T1, USP19 (UniProt O94966).
T1 sequence (whole entry): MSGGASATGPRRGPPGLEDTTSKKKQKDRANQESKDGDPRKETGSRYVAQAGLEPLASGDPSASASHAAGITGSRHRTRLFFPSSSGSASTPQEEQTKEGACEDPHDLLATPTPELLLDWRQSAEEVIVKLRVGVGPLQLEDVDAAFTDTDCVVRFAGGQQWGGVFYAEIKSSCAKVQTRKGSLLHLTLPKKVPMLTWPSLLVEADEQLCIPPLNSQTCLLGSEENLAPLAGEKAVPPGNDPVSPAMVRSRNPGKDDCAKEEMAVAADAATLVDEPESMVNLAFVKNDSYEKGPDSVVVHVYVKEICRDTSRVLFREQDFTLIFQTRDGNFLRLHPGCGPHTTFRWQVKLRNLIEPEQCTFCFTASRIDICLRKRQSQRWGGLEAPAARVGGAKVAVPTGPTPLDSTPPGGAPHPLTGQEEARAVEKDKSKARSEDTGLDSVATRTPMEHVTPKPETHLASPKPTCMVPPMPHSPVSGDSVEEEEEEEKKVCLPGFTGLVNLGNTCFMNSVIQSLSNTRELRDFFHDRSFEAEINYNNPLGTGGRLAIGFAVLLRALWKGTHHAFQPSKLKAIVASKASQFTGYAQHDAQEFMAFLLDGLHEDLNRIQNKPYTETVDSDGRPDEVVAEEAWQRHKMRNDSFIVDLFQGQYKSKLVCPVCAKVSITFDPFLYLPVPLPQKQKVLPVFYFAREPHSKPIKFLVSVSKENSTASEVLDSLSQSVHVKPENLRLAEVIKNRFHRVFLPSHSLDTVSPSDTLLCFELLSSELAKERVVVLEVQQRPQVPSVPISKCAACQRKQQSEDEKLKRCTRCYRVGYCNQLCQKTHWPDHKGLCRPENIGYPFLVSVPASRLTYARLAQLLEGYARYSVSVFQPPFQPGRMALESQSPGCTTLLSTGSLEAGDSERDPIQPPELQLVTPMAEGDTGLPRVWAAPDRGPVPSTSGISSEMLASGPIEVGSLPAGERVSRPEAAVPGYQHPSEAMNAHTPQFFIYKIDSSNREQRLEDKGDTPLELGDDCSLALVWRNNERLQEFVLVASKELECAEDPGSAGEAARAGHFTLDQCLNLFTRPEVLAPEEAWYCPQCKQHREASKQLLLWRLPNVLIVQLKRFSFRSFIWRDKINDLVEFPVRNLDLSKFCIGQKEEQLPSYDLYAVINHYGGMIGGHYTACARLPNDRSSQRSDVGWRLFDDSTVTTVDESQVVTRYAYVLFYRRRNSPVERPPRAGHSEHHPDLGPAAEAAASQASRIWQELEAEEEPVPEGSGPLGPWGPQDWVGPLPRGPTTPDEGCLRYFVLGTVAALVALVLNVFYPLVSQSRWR
An outline of the steps: (§1)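 HEK293T lysate in Tris/CHAPS/IGEPAL buffer with protease inhibitors (495 µg per sample) was given fragment at 200 µM or vehicle for 3 h, in triplicate. It then received Biotin-Ahx-Ub-VS at 0.5 µM final for 1 h. Labelled DUBs were NeutrAvidin-enriched, digested with LysC and trypsin, and run by diaPASEF LC-MS/MS. Values are average log2 fragment/vehicle ratios by unpaired t-test on global-median-normalised Spectronaut quantities of proteins with ≥2 unique peptides.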

In a further experiment the target is T2, USP22 (UniProt Q9UPT9).
T2 sequence (whole entry): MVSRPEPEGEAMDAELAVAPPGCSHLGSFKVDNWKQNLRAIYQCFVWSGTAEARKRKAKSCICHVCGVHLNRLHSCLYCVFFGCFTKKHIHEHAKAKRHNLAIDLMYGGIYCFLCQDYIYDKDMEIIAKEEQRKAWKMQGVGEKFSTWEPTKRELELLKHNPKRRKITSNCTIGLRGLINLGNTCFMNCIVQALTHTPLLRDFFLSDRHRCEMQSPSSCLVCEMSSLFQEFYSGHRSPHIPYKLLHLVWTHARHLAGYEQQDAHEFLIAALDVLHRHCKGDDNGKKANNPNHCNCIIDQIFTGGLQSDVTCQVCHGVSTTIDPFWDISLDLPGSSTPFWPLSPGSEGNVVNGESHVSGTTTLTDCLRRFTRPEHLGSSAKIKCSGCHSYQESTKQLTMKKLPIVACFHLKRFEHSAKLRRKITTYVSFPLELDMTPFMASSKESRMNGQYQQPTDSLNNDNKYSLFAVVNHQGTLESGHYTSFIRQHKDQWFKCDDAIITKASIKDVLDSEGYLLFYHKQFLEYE
The procedure, abridged: as §1

The target of the next experiment is USP24 (UniProt Q9UPU5). The procedure, abridged: as §1
For a further experiment, the target named is T3, USP25 (UniProt Q9UHP3).
T3 sequence (whole entry): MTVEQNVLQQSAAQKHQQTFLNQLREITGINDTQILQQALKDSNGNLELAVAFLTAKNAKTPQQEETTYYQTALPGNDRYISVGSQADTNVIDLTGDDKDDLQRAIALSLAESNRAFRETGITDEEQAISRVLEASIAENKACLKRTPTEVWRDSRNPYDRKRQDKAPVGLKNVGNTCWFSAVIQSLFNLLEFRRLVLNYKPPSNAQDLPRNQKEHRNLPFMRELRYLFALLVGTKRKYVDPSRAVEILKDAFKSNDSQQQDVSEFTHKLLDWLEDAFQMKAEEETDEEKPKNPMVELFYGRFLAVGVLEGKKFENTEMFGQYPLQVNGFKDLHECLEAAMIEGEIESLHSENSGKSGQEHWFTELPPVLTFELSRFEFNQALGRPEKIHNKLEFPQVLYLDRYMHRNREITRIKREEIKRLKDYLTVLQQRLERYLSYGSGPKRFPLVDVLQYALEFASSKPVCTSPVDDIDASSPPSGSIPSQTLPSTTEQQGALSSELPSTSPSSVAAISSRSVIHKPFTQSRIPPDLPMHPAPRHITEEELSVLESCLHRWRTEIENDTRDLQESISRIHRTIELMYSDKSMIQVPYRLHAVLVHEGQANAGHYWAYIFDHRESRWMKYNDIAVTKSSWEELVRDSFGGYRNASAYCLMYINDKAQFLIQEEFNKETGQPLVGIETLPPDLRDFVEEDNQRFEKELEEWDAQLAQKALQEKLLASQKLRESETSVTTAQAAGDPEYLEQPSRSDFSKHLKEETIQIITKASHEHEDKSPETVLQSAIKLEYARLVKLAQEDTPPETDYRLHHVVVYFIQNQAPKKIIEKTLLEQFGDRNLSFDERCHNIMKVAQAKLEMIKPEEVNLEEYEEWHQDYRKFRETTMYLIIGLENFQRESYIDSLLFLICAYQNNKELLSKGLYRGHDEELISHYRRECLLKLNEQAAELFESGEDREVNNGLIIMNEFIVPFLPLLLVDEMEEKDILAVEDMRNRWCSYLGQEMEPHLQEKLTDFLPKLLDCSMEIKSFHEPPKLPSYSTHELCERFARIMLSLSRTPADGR
An outline of the steps: as §1

The target in a further experiment is T4, USP28 (UniProt Q96RU2).
T4 sequence (whole entry): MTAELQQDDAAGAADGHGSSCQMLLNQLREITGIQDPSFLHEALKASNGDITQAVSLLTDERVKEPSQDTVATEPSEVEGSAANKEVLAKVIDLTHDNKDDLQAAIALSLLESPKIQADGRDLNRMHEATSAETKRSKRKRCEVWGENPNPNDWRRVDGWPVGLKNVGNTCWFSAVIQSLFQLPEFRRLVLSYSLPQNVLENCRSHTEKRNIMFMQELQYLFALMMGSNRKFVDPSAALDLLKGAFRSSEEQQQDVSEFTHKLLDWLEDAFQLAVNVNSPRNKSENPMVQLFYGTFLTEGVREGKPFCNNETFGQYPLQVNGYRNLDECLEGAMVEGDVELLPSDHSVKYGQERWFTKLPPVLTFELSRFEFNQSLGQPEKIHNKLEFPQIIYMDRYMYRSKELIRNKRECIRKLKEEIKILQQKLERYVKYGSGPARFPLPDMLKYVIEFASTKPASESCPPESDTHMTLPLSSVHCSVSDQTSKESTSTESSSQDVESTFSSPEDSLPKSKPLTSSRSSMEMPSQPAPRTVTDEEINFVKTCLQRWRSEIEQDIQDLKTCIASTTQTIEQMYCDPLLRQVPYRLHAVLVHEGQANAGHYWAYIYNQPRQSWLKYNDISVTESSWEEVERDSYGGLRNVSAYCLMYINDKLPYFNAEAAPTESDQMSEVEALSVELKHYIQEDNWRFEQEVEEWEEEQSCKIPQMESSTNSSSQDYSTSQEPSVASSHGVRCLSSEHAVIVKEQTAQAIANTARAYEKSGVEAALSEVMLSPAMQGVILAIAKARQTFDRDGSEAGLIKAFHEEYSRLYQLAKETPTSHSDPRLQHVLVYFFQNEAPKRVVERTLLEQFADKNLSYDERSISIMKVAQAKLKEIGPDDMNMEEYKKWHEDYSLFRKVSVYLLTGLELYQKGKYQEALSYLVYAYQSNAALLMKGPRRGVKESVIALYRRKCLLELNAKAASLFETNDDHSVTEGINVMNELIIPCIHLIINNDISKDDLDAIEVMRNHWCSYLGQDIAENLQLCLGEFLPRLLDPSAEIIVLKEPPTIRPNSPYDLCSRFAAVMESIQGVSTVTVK
The procedure, abridged:
as §1

A number with no mark means an inactive call.

Sequence of USP24 (Q9UPU5 whole entry): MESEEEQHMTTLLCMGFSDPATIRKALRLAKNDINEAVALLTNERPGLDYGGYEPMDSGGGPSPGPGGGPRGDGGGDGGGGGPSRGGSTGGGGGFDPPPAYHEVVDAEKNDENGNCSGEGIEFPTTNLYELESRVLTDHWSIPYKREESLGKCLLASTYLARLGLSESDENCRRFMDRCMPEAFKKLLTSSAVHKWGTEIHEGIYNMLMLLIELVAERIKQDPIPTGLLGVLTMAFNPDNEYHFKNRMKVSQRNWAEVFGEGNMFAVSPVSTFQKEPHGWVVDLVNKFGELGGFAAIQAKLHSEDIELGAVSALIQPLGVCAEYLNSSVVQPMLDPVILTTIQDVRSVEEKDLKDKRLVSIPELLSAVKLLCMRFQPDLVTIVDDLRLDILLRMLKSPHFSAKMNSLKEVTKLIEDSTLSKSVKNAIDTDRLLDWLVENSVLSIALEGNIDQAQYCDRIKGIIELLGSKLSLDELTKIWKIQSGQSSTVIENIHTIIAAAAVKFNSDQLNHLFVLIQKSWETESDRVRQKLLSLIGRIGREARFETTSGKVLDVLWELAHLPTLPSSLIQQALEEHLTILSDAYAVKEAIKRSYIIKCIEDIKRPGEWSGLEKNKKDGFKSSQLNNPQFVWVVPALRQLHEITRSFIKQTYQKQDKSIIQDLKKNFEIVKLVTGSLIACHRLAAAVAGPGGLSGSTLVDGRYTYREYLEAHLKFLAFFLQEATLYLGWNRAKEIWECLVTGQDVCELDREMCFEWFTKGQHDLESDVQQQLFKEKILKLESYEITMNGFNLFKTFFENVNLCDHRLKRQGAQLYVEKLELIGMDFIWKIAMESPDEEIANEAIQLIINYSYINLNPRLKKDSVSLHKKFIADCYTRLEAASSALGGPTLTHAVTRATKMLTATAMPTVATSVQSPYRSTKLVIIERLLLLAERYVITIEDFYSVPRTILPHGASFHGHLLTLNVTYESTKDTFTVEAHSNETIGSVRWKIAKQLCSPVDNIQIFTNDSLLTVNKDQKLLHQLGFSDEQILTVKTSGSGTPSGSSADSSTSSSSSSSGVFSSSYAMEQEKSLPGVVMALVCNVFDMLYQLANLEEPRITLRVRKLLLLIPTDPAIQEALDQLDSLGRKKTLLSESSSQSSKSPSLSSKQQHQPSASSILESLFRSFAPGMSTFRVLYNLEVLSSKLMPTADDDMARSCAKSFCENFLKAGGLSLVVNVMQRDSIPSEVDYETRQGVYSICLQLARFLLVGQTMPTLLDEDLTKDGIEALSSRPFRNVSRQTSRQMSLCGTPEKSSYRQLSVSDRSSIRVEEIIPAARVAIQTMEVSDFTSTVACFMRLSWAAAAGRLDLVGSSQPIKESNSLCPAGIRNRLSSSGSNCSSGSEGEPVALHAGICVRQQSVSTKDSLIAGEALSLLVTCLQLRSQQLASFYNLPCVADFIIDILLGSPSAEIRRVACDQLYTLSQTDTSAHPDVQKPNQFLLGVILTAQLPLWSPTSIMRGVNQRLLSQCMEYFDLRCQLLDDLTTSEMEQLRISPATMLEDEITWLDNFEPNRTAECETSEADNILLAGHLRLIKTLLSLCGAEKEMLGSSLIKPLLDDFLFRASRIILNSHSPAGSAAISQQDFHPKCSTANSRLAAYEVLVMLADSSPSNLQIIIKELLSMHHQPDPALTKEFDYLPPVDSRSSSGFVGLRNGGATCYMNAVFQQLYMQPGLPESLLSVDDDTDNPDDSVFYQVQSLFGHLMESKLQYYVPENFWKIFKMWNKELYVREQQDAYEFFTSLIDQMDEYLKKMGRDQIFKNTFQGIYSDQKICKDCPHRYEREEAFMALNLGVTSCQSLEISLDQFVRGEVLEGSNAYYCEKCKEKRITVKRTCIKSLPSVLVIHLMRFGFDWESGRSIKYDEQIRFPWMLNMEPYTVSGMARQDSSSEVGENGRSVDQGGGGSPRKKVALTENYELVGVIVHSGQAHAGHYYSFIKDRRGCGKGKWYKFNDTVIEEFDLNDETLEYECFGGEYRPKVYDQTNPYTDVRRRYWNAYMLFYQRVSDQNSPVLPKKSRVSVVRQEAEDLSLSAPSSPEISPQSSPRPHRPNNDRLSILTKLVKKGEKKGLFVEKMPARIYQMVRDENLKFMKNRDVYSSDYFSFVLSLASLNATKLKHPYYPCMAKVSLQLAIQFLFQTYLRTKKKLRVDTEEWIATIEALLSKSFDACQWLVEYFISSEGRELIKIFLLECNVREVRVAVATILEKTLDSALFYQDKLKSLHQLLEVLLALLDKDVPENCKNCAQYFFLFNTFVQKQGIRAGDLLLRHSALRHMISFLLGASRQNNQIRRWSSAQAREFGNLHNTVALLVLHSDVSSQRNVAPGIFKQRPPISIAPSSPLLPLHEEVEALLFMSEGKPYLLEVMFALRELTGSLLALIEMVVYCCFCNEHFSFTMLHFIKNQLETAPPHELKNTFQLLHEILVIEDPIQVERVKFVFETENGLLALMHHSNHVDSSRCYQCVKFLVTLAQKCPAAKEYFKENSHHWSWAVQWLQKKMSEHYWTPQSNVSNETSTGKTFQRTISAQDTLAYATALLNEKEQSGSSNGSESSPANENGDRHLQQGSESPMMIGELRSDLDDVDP

Regarding `O=C(CCl)N1CCOC(c2cccc(F)c2)C1` (stereo not given), the “log2 ratio of Biotin-Ahx-Ub-VS probe labelling” value was -0.335 in the experiment with USP19; -0.24 with USP22; -1.13 (active) with USP24; -0.541 with USP25; -0.953 in the experiment with USP28.

The record behind these values is the supplement of paper PMC11732987, “Enantioselective OTUD7B fragment discovery through chemoproteomics screening and high-throughput optimisation” (Communications Chemistry, 2025).
